AmpC no deterg – inhibitors of E. coli AmpC beta-lactamase without detergent | P00811 | AmpC nitrocefin hydrolysis, absorbance 480 nm, 0.0001% Triton | Potency, µM (doses to about 57.1 µM), without a hit: at the highest dose activity change, negative = inhibition, actives largely listed as inhibitors | 0.52% of 330,000 active | AID 485341;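 also: plate controls were no compound for no effect and no enzyme for full effect; nearly all actives have a fitted effect of over 20% in size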
Target sequence (P00811 whole entry, looked up): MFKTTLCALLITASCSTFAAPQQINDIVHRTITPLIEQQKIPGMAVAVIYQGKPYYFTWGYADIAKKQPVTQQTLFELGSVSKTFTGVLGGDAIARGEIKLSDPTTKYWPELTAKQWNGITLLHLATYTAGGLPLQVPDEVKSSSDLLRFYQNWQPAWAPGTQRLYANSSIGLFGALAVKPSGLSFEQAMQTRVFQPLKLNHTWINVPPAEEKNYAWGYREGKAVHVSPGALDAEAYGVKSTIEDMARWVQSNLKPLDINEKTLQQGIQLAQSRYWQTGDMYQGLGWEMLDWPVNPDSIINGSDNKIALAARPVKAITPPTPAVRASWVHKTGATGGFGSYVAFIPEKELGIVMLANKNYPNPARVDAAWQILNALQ
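20 mM phosphate pH 7.0 + 0.01% (detergent screen) or 0.0001% Triton X-100; 5.3 nM AmpC reagent; cpd preinc 15 min RT; nitrocefin (800 uM stock) to start; A480 q20 s × 4 min; Activity was normalised to no-enzyme and no-compound control wells.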
AmpC inh detg – blocks E. coli AmpC beta-lactamase in detergent assay | 0.041% of 370,000 active | Potency, µM (doses to about 114 µM), for the others: top-dose activity change, negative = inhibition, most hits filed as inhibitors | AmpC hydrolysis of nitrocefin, absorbance 480 nm, 0.01% Triton;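 also: 0% = no-compound wells and -100% = no-enzyme wells; nearly all actives have a fitted effect of over 25% in size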
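AmpC (5.3 nM in the dispensed reagent) in 20 mM phosphate pH 7.0 with 0.01% (detergent screen) or 0.0001% Triton X-100 was preincubated with compounds for 15 min at room temperature. Nitrocefin was then added from an 800 uM solution, and hydrolysis was followed at 480 nm.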
AMA1 RON2 block – AMA1-RON2 (P. falciparum) interaction inhibition | 0.2% of 360,000 active | Potency, µM (series often up to 58.2 µM), for inactives: top-dose activity change, negative = inhibition, hits mostly inhibitors | AlphaScreen AMA1-biotinylated RON2 peptide binding | AID 720542;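 also: 0% = vehicle wells and -100% = peptide control; nearly all actives have a fitted effect of over 45% in size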
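AMA1 (3D7) with his tag at 25 nM final met compounds first, then biotinylated RON2 peptide at 25 nM; detection used donor plus acceptor beads, 10 µg/mL apiece, read by AlphaScreen after 30 min at room temperature.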
Sm TGR inh – S. mansoni TGR enzyme inhibition; Q962Y6; purified TGR, DTNB reduction, TNB absorbance 405 nm; Potency, µM (series often up to 114 µM), for inactives: top-dose activity change, negative = inhibition, usual class: inhibitors; 3% of 360,000 active; also: nearly all actives have a fitted effect of over 60% in size
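Kinetic colorimetric format: TGR-catalysed, NADPH-driven DTNB reduction monitored via TNB absorbance. Enzyme dispensed at 20 nM; compound exposure 15 min at room temperature before reaction start.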
FMDV antiviral – foot and mouth disease virus antiviral activity | 1.2% of 410,000 active | Potency, µM (top dose mostly 57.9 µM), for inactives: at the highest dose activity change, negative = inhibition, actives largely listed as inhibitors | FMDV antiviral cell-based qHTS; calls by dose curve; tested in HEK293T cells; also: read-out not given here; nearly all actives have a fitted effect of over 45% in size
The depositor's hits bear a star; ! = not confirmed by another sample. Compounds with a hit are over-represented: about 4.1% of the library has one in this group of screens. Unless noted, calls follow the shape of the dose curve; as a rule, active = well fitted curve in the direction sought with a large enough effect; inconclusive = small, poorly fitted or top-dose-only effect, or another doubt; inactive = no such curve, though single readings can be large; an effect the other way counts as inactive or inconclusive. Unless noted, % is scaled to controls: 0 for no effect and ±100 for the full control effect; potency is read from the fitted curve at half-maximal effect.

What do the screens show for `CCCC(=O)N(Cc1cc(=O)[nH]c2ccccc12)c1ccc(OC)cc1`?
AmpC no deterg: -4.8%; AmpC inh detg: -3.7%; AMA1 RON2 block: 9.0%; Sm TGR inh: -0.9%; FMDV antiviral: -15.6%

What do the screens show for `CC1=C(C(=O)Nc2ccc(C)cc2C)C(c2ccccc2C)n2ncnc2N1` (stereo not given)?
AmpC inh detg: -3.6%; Sm TGR inh: -0.3%; FMDV antiviral: 0.9%

How did CC1=NOC(=O)/C1=C/c1ccc(O)c(Cl)c1 do in these assays?
AmpC no deterg: -15.1%; AmpC inh detg: -0.3%; AMA1 RON2 block: -8.6%; Sm TGR inh: -19.4%; FMDV antiviral: 17.8µM*

What do the screens show for `COc1ccccc1C(=O)N(Cc1ccco1)C1CCS(=O)(=O)C1` (stereo not given)?
AmpC no deterg: -20.8%; AmpC inh detg: -5.3%; AMA1 RON2 block: 4.9%; Sm TGR inh: 35.5µM*; FMDV antiviral: -22.0%

Results for CC1(C)CC(=O)C2=C(C1)N(Cc1ccco1)C(=O)C2(NC(=O)c1ccc(Cl)cc1Cl)C(F)(F)F (stereo not given) ?
AmpC no deterg: 0.9%; AmpC inh detg: inconclusive; AMA1 RON2 block: -5.6%; Sm TGR inh: 1.2%; FMDV antiviral: -8.1%

How did Cc1cc(C)c2c(=O)n(CC(=O)Nc3cccc(F)c3)sc2n1 do in these assays?
AmpC no deterg: inconclusive; AmpC inh detg: 79.4µM*; AMA1 RON2 block: -5.9%; Sm TGR inh: -36.0%; FMDV antiviral: -19.5%

How did Cc1nc2c3ccccc3nc(NNC(=O)CCC(=O)O)n2n1 do in these assays?
AmpC inh detg: 24.9%; Sm TGR inh: 6.6%; FMDV antiviral: -18.2%

What do the screens show for `CCCCN(C(=O)C1CCCC1)c1c(N)n(CC(C)C)c(=O)[nH]c1=O`?
AmpC no deterg: -18.6%; AmpC inh detg: -1.5%; AMA1 RON2 block: 13.9%; Sm TGR inh: 31.6µM*; FMDV antiviral: -14.2%

What do the screens show for `CC1(C)c2ccccc2C(=O)c2ccccc21`?
AMA1 RON2 block: 20.4%; FMDV antiviral: -0.2%

What do the screens show for `Cc1ccc(C(=O)NCCc2nnc3n2CCN(Cc2cc(C)cc(C)c2)CC3)cc1`?
FMDV antiviral: -12.4%

How did Cc1ccc(S(=O)(=O)Cn2nnnc2C(C(C)C)N2CCc3ccccc3C2)cc1 (stereo not given) do in these assays?
AmpC no deterg: -0.1%; AmpC inh detg: -9.5%; AMA1 RON2 block: -18.6%; Sm TGR inh: 28.2µM*

What do the screens show for `COc1cc(/C=N/N2C(C)CCCC2C)cc(Br)c1O` (stereo not given)?
AmpC no deterg: -23.1%; AmpC inh detg: -11.5%; AMA1 RON2 block: 4.9%; Sm TGR inh: -7.1%; FMDV antiviral: -1.2%

How did O=C(O)c1cc(O)c2c(c1)[C@H]([C@H]1c3cc(C(=O)O)cc(O)c3C(=O)c3c(O[C@@H]4O[C@H](CO)[C@@H](O)[C@H](O)[C@H]4O)cccc31)c1cccc(OC3O[C@H](CO)[C@@H](O)[C@H](O)[C@H]3O)c1C2=O (stereo not given in full) do in these assays?
AmpC no deterg: 1µM*; AmpC inh detg: 3.6%; AMA1 RON2 block: 0.891µM*; Sm TGR inh: inconclusive; FMDV antiviral: inconclusive

How did Cc1ccc(/C=C/C(=O)Nc2nn[nH]n2)o1 do in these assays?
AmpC no deterg: -7.5%; AmpC inh detg: -7.0%; AMA1 RON2 block: -15.0%; Sm TGR inh: 20µM*; FMDV antiviral: -9.0%

What do the screens show for `COc1ccc(-c2cc3nc[nH]c(=O)c3s2)cc1`?
AmpC no deterg: -9.5%; AmpC inh detg: 4.9%; AMA1 RON2 block: 11.7%; Sm TGR inh: 7.7%; FMDV antiviral: 11.6%

Results for CCOC(=O)[C@]12Cc3cc(C)ccc3[C@H]1N(C)C(=O)c1cc(OC)ccc12 ?
AMA1 RON2 block: 1.9%; FMDV antiviral: 39.8µM*

What do the screens show for `CCOC(=O)c1c(-c2ccco2)csc1NC(=O)COC(=O)c1cnc(C)cn1`?
AmpC no deterg: 38.3%; AmpC inh detg: -8.5%; AMA1 RON2 block: 9.4%; Sm TGR inh: 28.2µM*; FMDV antiviral: -10.9%

Results for Cc1cc(C)c2[nH]c(=O)c(C(c3nnnn3C(C)(C)C)N(Cc3ccco3)CC3CCCO3)cc2c1 (stereo not given) ?
AmpC no deterg: 50.2%; AmpC inh detg: 0.0%; AMA1 RON2 block: -4.5%; Sm TGR inh: 44.7µM*; FMDV antiviral: 8.4%

Results for CC1C(=O)N(Cc2ccccc2F)c2ccccc2N1C(=O)c1c(F)cccc1F (stereo not given) ?
AmpC no deterg: 3.2%; AmpC inh detg: 5.4%; AMA1 RON2 block: -1.1%; Sm TGR inh: -5.2%; FMDV antiviral: 35.5µM*

What do the screens show for `COc1ccc(CN(C(=O)/C=C/c2ccco2)C2CCS(=O)(=O)C2)cc1OC` (stereo not given)?
AmpC no deterg: 51.0%; AmpC inh detg: -9.1%; AMA1 RON2 block: -19.9%; Sm TGR inh: 3.55µM*; FMDV antiviral: -4.2%

What do the screens show for `O=[N+]([O-])c1ccc(C(c2ccc([N+](=O)[O-])cc2)c2ccc([N+](=O)[O-])cc2)cc1`?
AMA1 RON2 block: inconclusive; FMDV antiviral: -2.2%

What do the screens show for `NN/C(=C\[N+](=O)[O-])Nc1ccccc1`?
AmpC no deterg: -36.3%; AmpC inh detg: 4.3%; AMA1 RON2 block: 18.4%; Sm TGR inh: 22.4µM*; FMDV antiviral: 17.5%

What do the screens show for `Cc1cccc(C(=O)Nc2nnc(S(=O)(=O)N(C)Cc3ccco3)s2)c1`?
AmpC no deterg: -42.9%; AmpC inh detg: 4.5%; AMA1 RON2 block: -2.9%; Sm TGR inh: 7.94µM*!; FMDV antiviral: 7.2%

How did CCCCN(C)c1nc(-c2ccco2)c2c(c1C#N)CC(C)(C)OC2 do in these assays?
AmpC no deterg: 15.1%; AmpC inh detg: inconclusive; AMA1 RON2 block: 19.9%; Sm TGR inh: 2.82µM*; FMDV antiviral: -2.7%

How did Cc1noc(/C=C/c2ccco2)c1S(=O)(=O)N1CCC(C(=O)N2c3ccccc3CC2C)CC1 (stereo not given) do in these assays?
AmpC no deterg: -14.0%; AmpC inh detg: inconclusive; AMA1 RON2 block: -13.5%; Sm TGR inh: 39.8µM*; FMDV antiviral: -5.1%

How did O=C(Cn1cc(/C=N/NC(=O)c2cccc3ccccc23)c2ccccc21)Nc1ccc(F)cc1 do in these assays?
AmpC no deterg: -40.2%; AmpC inh detg: -2.6%; AMA1 RON2 block: 2.5%; Sm TGR inh: -0.3%; FMDV antiviral: -13.8%

What do the screens show for `CC(C)c1nc(N2CCN(C(=O)c3ccccc3)CC2)c(C#N)c2c1COC(C)(C)C2`?
AmpC no deterg: 3.0%; AmpC inh detg: -13.1%; AMA1 RON2 block: -9.7%; Sm TGR inh: 11.4%; FMDV antiviral: -25.5%

Results for O=C(NCc1ccc2c(c1)CCN2C(=O)c1ccncc1)c1cccc(Cl)c1 ?
AmpC inh detg: 5.9%; Sm TGR inh: 2.6%; FMDV antiviral: -22.6%

What do the screens show for `CCNc1nc(-c2cc(C)n(Cc3ccco3)c2C)cs1`?
AmpC no deterg: 1.2%; AmpC inh detg: 2.1%; AMA1 RON2 block: -23.0%; Sm TGR inh: -15.0%; FMDV antiviral: 35.2%

What do the screens show for `COc1cccc(-n2ccnc2SCC(=O)Nc2nc3ccc(C)cc3s2)c1`?
AmpC inh detg: 12.1%; Sm TGR inh: -1.3%; FMDV antiviral: inconclusive
